Hit rate of the full screen: of about 310,000 compounds, about 14,000 (4.5%) showed an effect of 50% or more. The effect is printed as a negative number. The sample holds strong results, similar compounds and a random draw of the others, so the mix is not that of the screen.
target: human ether-à-go-go-related gene (hERG) potassium channel (human, UniProt Q12809); experiment: primary screen, population patch clamp on CHO cells stably expressing hERG; higher = less effect of the substance
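Note: peak tail current of the secondary pulse compared with the same well before compound.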

human ether-à-go-go-related gene (hERG) potassium channel, sequence (Q12809 whole entry, looked up): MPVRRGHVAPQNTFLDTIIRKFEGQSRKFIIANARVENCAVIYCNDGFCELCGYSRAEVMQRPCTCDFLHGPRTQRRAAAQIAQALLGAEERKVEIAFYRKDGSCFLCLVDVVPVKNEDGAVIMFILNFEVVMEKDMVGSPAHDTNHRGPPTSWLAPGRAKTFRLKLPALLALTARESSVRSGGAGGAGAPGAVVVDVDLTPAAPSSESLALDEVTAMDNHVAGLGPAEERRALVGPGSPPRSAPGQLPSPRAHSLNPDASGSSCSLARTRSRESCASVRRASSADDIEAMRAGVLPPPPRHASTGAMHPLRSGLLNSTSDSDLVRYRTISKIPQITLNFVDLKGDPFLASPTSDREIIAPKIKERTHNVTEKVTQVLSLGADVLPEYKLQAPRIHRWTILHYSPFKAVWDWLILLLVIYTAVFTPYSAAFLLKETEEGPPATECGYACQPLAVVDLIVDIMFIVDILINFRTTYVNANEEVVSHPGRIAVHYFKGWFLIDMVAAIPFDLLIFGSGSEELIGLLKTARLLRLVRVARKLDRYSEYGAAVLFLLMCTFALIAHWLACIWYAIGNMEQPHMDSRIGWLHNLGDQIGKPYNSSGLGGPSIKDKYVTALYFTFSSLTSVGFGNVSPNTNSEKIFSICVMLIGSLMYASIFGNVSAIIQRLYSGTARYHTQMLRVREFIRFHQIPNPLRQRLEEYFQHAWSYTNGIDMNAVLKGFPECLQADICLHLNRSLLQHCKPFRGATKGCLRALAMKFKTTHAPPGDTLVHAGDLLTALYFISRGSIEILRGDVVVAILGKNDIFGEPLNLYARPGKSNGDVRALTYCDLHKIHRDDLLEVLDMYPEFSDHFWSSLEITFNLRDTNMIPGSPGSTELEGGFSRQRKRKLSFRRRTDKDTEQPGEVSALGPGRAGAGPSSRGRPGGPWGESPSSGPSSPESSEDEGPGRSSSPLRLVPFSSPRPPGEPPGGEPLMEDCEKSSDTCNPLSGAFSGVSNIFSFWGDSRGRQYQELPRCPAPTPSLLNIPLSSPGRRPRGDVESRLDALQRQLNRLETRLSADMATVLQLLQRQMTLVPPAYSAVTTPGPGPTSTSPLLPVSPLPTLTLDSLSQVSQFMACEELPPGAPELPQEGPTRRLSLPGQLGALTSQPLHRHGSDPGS

Row | SMILES | hERG current change (%, negative = inhibition) at 10uM [%]
1 | CCCCN1C(=O)/C(=C/c2ccc(N(C)C)cc2)C(=O)N(Cc2ccco2)C1=O | 7.86
2 | Cc1ccccc1NC(=O)CSc1ccncc1 | -1.94
3 | CC[n+]1c(SC)ccc2cc(OC)ccc21.[O-][Cl+3]([O-])([O-])[O-] | -10.6
4 | CNC(=O)c1c(NC(=O)c2ccc(S(=O)(=O)N3CC(C)OC(C)C3)cc2)sc2c1CCN(C(C)C)C2 (centres unmarked) | -26.9
5 | COc1ccc(C(=O)NNC(=O)c2ccncc2)cc1[N+](=O)[O-] | 25.2
6 | Brc1ccc(CSc2nnc(-c3ccccn3)n2Cc2ccco2)cc1 | -16.8
7 | CCOc1ccc(/C=N/N(C)c2ccccc2)cc1OC | 15.8
8 | Cc1c(C(=O)N2CCOCC2)[nH]c2ccc(OCc3ccccc3)cc12 | -13.2
9 | Cc1ccc(-c2csc(N3CCN(c4cc5c(cc4Cl)nc(-c4ccncc4)n5CCOCCO)CC3)n2)cc1 | 4.81
10 | CCC(=O)c1c[nH]c(C(=O)NCCc2ccccn2)c1 | 3.31
11 | Cc1nn(CC(=O)NCCCN2CCC(Cc3ccccc3)CC2)c(=O)c2cc(-c3ccccc3)nn12 | -77
12 | O=C(CSc1nnc(-c2ccccc2)o1)c1nnc(-c2ccccc2)o1 | 20.1
13 | Cc1ccc(S(=O)(=O)N2CCC(C(=O)Nc3ccccc3N3CCCCC3)CC2)cc1C | -9.46
14 | CCOC(=O)c1cccc(S(=O)(=O)N2CCCC2)c1 | 8.7
15 | C/C(=N\Nc1ccccc1C(=O)O)c1ccncc1 | 0.449
16 | CN1CC(C(=O)c2ccccc2)C(c2ccccc2)C1 (centres unmarked) | -5.47
17 | O=C1c2ccc3c4c(ccc(c24)C(=O)N1c1ccc(O)cc1)C(=O)N(c1ccc(O)cc1)C3=O | 23.3
18 | CC1CCC(NC(=O)CCS(=O)(=O)c2ccc3c(c2)oc(=O)n3C)CC1 (centres unmarked) | 5.15
19 | Cc1cc(N2CCC(C(=O)NC3CCCCC3)CC2)nc(-c2ccccc2)n1 | -49.6
20 | Cn1cnnc1SCC(=O)NCCC(c1ccccc1)c1ccccc1 | 7.79
21 | CCC(=NCCc1c[nH]c2ccccc12)c1c(O)n(C)c(=O)n(C)c1=O | -10.8

Row | SMILES | hERG current change (%, negative = inhibition) at 10uM [%]
22 | O=C(NCCc1ccccc1)C1CC(=O)N(CCc2ccccc2)C1 (centres unmarked) | 6.57
23 | CCOC(=O)c1c(NC(=O)CSc2nnc3c(n2)[nH]c2ccccc23)sc2c1CCN(C)C2 | -6.08
24 | CCOC(=O)c1ccc2c(c1)n(CCO)c(C)[n+]2CC.[I-] | 10.6
25 | O=C(Nc1ccccc1)OCCOc1ccccc1 | -17.8
26 | CC(C)CCn1c(CN2CCN(Cc3ccccc3)CC2)nc2c1c(=O)[nH]c(=O)n2C | -17.6
27 | CCOC(CC(=O)NNC(=O)c1c(-c2ccccc2Cl)noc1C)OCC | 17.7
28 | CCOc1cccc(CN2CCN(CCc3ccccc3)C(CCO)C2)c1O (centres unmarked) | -69.7
29 | COc1ccccc1CN1CCCC(C(=O)c2ccccc2OC)C1 (centres unmarked) | -47.2
30 | CCc1cccc(C)c1N(C(=O)Cn1c(=O)[nH]c2ccccc21)C(C)COC (centres unmarked) | -4.31
31 | Cc1ccc(N(Cc2ccco2)C(=O)c2cccc(S(=O)(=O)N(C)C)c2)cc1 | -21.5
32 | COc1ccc(C(=O)N2CCN(CCNC(=O)C(=O)Nc3ccc(F)cc3)CC2)cc1OC | -61.5
33 | Cc1nnc(NC(=O)c2csc3c2CCC(C)C3)s1 (centres unmarked) | 13.9
34 | CCOc1ccc(N2CC(C(=O)Nc3ccc(F)cc3F)CC2=O)cc1 (centres unmarked) | -3.45
35 | O=C(COC(=O)/C=C/c1ccc(Cl)cc1Cl)Nc1ccc2c(c1)OCCO2 | 18.5
36 | CC1(C(=O)CSc2nc3ccccc3[nH]2)CCC(=O)O1 (centres unmarked) | -70.8
37 | COc1cc(C(=O)OCC(=O)NC(C)CCc2ccccc2)cc(OC)c1OC (centres unmarked) | 9.14
38 | COc1ccc(/C=C2\CCc3ccccc3C2=O)cc1Cn1cccn1 | 2.14
39 | Cl.OC(COc1ccccc1)CN1CCC(Cc2ccccc2)CC1 (centres unmarked) | -79.3
40 | O=C(Nc1ccnn1C1CCN(Cc2cccc(OCCO)c2)CC1)C1CCOC1 (centres unmarked) | -2.98
41 | C=CCSc1nc2sc3c(c2c(=O)[nH]1)CCC3 | 2.84
42 | O=C(CSc1ncccn1)NCc1ccccc1Cl | -2.63

Row | SMILES | hERG current change (%, negative = inhibition) at 10uM [%]
43 | CCOC(=O)C1(Cc2cccc(OC)c2)CCN(Cc2ccc(OC)c(O)c2)CC1 | -77.9
44 | CC(=N)C1=C(O)CC(C)(C)CC1=O | 1.84
45 | CC(C)(C)NC(=O)C(Cc1ccccc1)N1C(=O)c2ccccc2C1=O (centres unmarked) | 6.68
46 | CCOC(=O)c1ccc(NC(=O)C2CCN(C(=O)c3ccc(OC)c(OC)c3)CC2)cc1 | -58.7
47 | CCN(CC)C(=O)/C(=C\c1ccc(Br)cc1)NC(=O)c1ccccc1OC | -27.3
48 | CCOc1ccc(NC(=S)N2CCCN(Cc3cccc(Cl)c3)C2)cc1 | -17.6
49 | COc1ccc(-c2cc(C(=O)NCc3ccco3)c3ccccc3n2)cc1 | -5.84
50 | COc1ccc(-c2csc(NC(C)=O)n2)cc1OC | 5.13
51 | N#CC1=C(N)NC(SCC(=O)Nc2ccc(Br)cc2)=C(C#N)C12CCCCC2 | 13.4
52 | COc1cc(/C=C2/C(=N)N3OC(C)=CC3=NC2=O)ccc1OC(=O)c1ccco1 | 29.8
53 | CCOC(=O)c1c(C=O)c(C)n(Cc2ccc(Cl)cc2)c1C | -18.8
54 | CCNCc1cc(Br)c(OCC(=O)Nc2ccccc2)c(OC)c1.Cl | -19.8
55 | CCOC(=O)c1cnc2ccc(C)cc2c1NCCN1CCOCC1.Cl | -65.7
56 | CCOC(=O)C1=C(C)NC(C)=C(C(=O)OCC)C1c1cn(-c2ccccc2)nc1-c1ccco1 | -1.05
57 | COc1ccc(N2CCN(C(=O)CCN3C(=O)C4C5C=CC(C5)C4C3=O)CC2)cc1 (centres unmarked) | -0.214
58 | CCCn1ncc(CN2CCC(n3nccc3NC(=O)c3ccccc3OC)CC2)c1C | -79.2
59 | COc1cc(NC(=O)c2cnc(N)s2)cc(C(=O)Nc2cccc(C(F)(F)F)c2)c1 | -26
60 | O=C(CO/N=C/c1ccc(OC(F)F)cc1)NCc1ccco1 | -51.8
61 | COCCn1c(C(=O)N2CCCC2)cc2c1C[C@H]1CN(C(=O)c3ccccc3)[C@@](Cc3ccc(F)cc3)(C(=O)OC)[C@@H]21 | -39.3
62 | COc1ccc(-n2ncc3c2CC(C)(C)CC3NC(=O)c2c(C)cc(=O)oc2C)cc1 (centres unmarked) | -51.1
63 | Cc1ccc(S(=O)(=O)NCc2ccc(C(=O)N3CCN(c4ccccc4)CC3)cc2)cc1 | -18.6

Row | SMILES | hERG current change (%, negative = inhibition) at 10uM [%]
64 | CC(C)=CCN1CCN(Cc2ccc3nsnc3c2)CC1CCO (centres unmarked) | -19.4
65 | O=C(CCN1CCN(c2ccccc2)CC1)Nc1cccc(Br)c1 | -61.4
66 | CC(=O)C(C)Oc1ccc2c3c(c(=O)oc2c1)CCCCC3 (centres unmarked) | 2.1
67 | O=c1c2c(nc3c(-c4ccccc4)c[nH]n13)CCC2 | 10.9
68 | CCOC(=O)CC(=O)NC1(Cc2ccc(O)cc2)CCCCC1 | 1.06
69 | O=C(/C(C=Nc1cccc(C(F)(F)F)c1)=C(/O)c1ccco1)C(F)(F)F | -29.8
70 | O=C(COC(=O)c1cccc(Oc2ccccc2)c1)NCc1ccco1 | 3.19
71 | COc1ccccc1CNC(=O)CN1C(=O)c2ccccc2S1(=O)=O | 12.7
72 | Oc1ccc(Br)cc1/C=N/n1c(COc2ccccc2)n[nH]c1=S | 16.5
73 | CCOC(=O)C1(Cc2cccc(OC)c2)CCN(Cc2ccc(OC)c(OC)c2)CC1 | -68.8
74 | COC(=O)C1=C(c2cccc(C#N)c2)C[C@@H]2CC[C@H]1N2C(=O)N1CCOCC1 | 6.41
75 | CC#CC(=O)NC1CCCN(C2Cc3ccccc3C2)C1 (centres unmarked) | -18.7
76 | N=c1c2c(-c3ccccc3)c(-c3ccccc3)n(Cc3ccco3)c2ncn1CCCN1CCOCC1 | -84.9
77 | COc1ccc(C(=O)NC2CC2)cc1OC1CCN(C(C)CSC)CC1 (centres unmarked) | -75.4
78 | COc1ccc(CCN2C(=O)C(Oc3ccccc3C)C2c2ccc3c(c2)OCO3)cc1 (centres unmarked) | -42.3
79 | Br.O=C(N=c1nc2ccccn2s1)c1ccccc1 | 14.1
80 | CCCC(=O)N/C(N)=N/c1nc(C)c2cc(C)ccc2n1 | -23.8
81 | Cc1ccc(S(=O)(=O)N2CCN(Cc3nc4sc(C)c(C)c4c(=O)[nH]3)CC2)cc1 | 18.2
82 | Cc1ccccc1NC(=S)N1CCN(Cc2ccc3c(c2)OCO3)CC1 | -10.3
83 | CCOc1ccc(CN(C)C(C)C(=O)NCCc2ccc(F)cc2)cc1 (centres unmarked) | -71.5
